Hit rate of the full screen: of about 6,200 compounds, about 2,900 (47%) were called active. So high a share suggests a set chosen from earlier hits. Some of the results follow. A number with no mark means an inactive call. Cut-off read from the data, not from the text of the source: active = inhibition above about 50%; inactive = the rest.

The results in this text go back to PubChem BioAssay AID1259343 (VanderVen Lab, College of Veterinary Medicine, Cornell …, 2017).

This test can be described thus: Mycobacterium tuberculosis growth inhibition, primary screen (AID 1259343). Particulars: inhibition: at 10 µM, stronger effect = higher value; outcome: 10 uM.
For `CCOC(=O)c1ccc(N=Cc2c(O)c([N+](=O)[O-])cc3oc4c(c23)CCCC4)cc1`, the inhibition (commonly the relative decrease from the control value, in per cent) is 97.7% (active).

For the compound `Cc1ccc(-n2cc(CN(C)Cc3cccnc3)c(-c3ccc(F)cc3)n2)cc1`, the inhibition is 46.4%.

On to `COc1ccc(F)c(-c2cc(C(=O)NC3CC3)ccn2)c1`, for which the inhibition was 82.8% (active).

`COC(F)(C(=O)Nc1ccc(C)c(Br)c1)C(F)(F)F` (stereo not drawn): the inhibition was 56.7% (active).

For the compound `CC(C)CSc1nnc(Nc2ccc(C(C)C)cc2)s1`, the inhibition is 92.2% (active).

As for `Cc1ccc(NC2CCCN(C(=O)c3cc4ccccc4o3)C2)cc1C` (stereo not drawn), the inhibition entry was “inactive”.

On to `Cc1cc(NC(=O)c2ccccc2C)n(-c2nc3c(c(=O)[nH]2)CCC3)n1`, for which the inhibition was 100% (active).

Take `CCc1ccc(/C=C/S(=O)(=O)Nc2onc(C)c2C)cc1`: the inhibition is 68.3% (active).

For `CCC(C)(C)NC(=O)COC(=O)c1ccc(-c2ccc(O)cc2)cc1`, the inhibition was 50.1% (active).

As to `CC(C)(C)c1ccc(C(=O)Nc2nnc(-c3cccnc3)o2)cc1`, the inhibition was 97.4% (active).

As to `O=C1c2cccc(O)c2CCN1Cc1ccc(Br)cc1`, the inhibition was 19.3%.

As for `Cc1ccc(NCc2nsc(N(C)C)n2)c(F)c1`, the inhibition is 51% (active).

Consider `CCc1ccc(OCCCn2c(CO)nc3ccccc32)cc1`, for which the inhibition was 77% (active).

Consider `COc1cc(OC)nc(Nc2nc(C(N)Cc3ccc(Cl)cc3)cs2)n1` (stereo not drawn), for which the inhibition was 93.6% (active).

On to `O=C(NC1CCc2ccccc21)c1ccc(-c2ccc3c(c2)OCCO3)s1` (stereo not drawn), for which the inhibition is 34.8%.

On to `O=c1[nH]c(=S)[nH]c(O)c1N=Nc1ccc(SC(F)F)cc1`, for which the inhibition is 99.5% (active).

On to `COc1cccc(-c2cc(CC(=O)NC3CCCC3)no2)c1`, for which the inhibition was 19.6%.

As for `CC(C)c1ccccc1OCCOc1cccc2cccnc12`, the inhibition was 61.7% (active).

For `Cc1cc(C)c(CN2CCC(CO)(CCOc3ccccc3)CC2)cc1C`, the inhibition is 17.3%.

Turning to `Cc1cc(C)cc(NC(=O)c2c[nH]c3c(c(C)nn3-c3ccccc3)c2=O)c1`, the inhibition was 45.9%.

With `OCC1(Cc2ccccc2)CCCN(Cc2ccc(-c3ccco3)cc2)C1` (stereo not drawn), the inhibition result is “inactive”.

For the compound `Cc1cc(C)nc(Nc2cccc(OCc3nc(-c4cccs4)no3)c2)n1`, the inhibition is 29.2%.

On to `CCn1c2ccccc2c2nc3ccccc3nc21`, for which the inhibition was -25.2%.

Regarding `C=CCN=c1scc(-c2ccc(OC(F)F)cc2)n1N=C(C)c1ccc2c(c1)OCCO2`, the inhibition was 87% (active).

As for `Fc1ccccc1Cc1noc(CN2CCN(c3nc4ccccc4s3)CC2)n1`, the inhibition is 60.6% (active).

Regarding `FC(F)(F)c1cc(NCC2CC2)c2ccccc2n1`, the inhibition was 8.13%.

Turning to `CCNC(=O)c1cc(Oc2ccc(C)cc2Br)ccn1`, the inhibition was 89.2% (active).

With `C=CCn1c(-c2cc3c(s2)CCC(CC)C3)n[nH]c1=S` (stereo not drawn), the inhibition was 3.05%.

With `CCOc1ccc(OCCCOc2ccc(CC)cc2)cc1`, the inhibition is -34%.

On to `Cc1nnc(SCc2cccc3ccccc23)[nH]c1=O`, for which the inhibition was 88.9% (active).

Regarding `c1ccc(COc2ccc(OCCCn3cnc4ccccc43)cc2)cc1`, the inhibition is 85.3% (active).

Regarding `O=C(CNC(=O)c1cccc(F)c1)N=Nc1c(O)n(CCc2ccccc2)c2ccccc12`, the inhibition was -16.1%.

Take `Nc1ccccc1Sc1c[nH]c2ccccc12`: the inhibition is 46.1%.

For the compound `O=C1C(=Cc2cccs2)CCCC1=Cc1cccs1`, the inhibition was 91.6% (active).

As to `CCS(=O)(=O)c1ccc(-c2cccc(NS(=O)(=O)c3ccc(C)cc3C)c2)nn1`, the inhibition was 99.5% (active).

For `N#Cc1c(N=CN2CCCCCC2)sc2c1CCCC2`, the inhibition was 99% (active).

For `CN(Cc1nc2scc(-c3ccco3)c2c(=O)[nH]1)C1CCCCC1`, the inhibition was -6.13%.

As for `Cc1ccc(-c2c(C)nn3c(NCc4cccnc4)cc(C)nc23)cc1`, the inhibition is 30.6%.

As for `CCCCCSc1n[nH]c(-c2ccc(C)cc2)n1`, the inhibition is 84.7% (active).

Turning to `Cc1cccc(C)c1Cn1c(C)c(C(=O)NCc2ccc(Cl)c(Cl)c2)sc1=O`, the inhibition is 16.1%.

`CCCc1ccc(S(=O)(=O)Nc2ccc(F)cc2C(=O)O)cc1`: the inhibition was -3.59%.

With `O=C(NNc1cccc(Cl)c1)[C@@H]1CCCN1c1nccc(Nc2ccccc2)n1`, the inhibition was 91.9% (active).

For the compound `O=c1cnc2ccccc2n1CCOc1ccc(Br)cc1`, the inhibition was 22.6%.

`COc1ccc(NC(=O)c2sc(=O)n(Cc3cccc(F)c3)c2C)cc1`: the inhibition is 60.5% (active).

In the case of `c1ccc(CCC2CCN(Cc3nc(COc4ccccc4)no3)CC2)cc1`, the inhibition result is “inactive”.

Turning to `Cc1cc(Cl)ccc1C(=O)C1CCCN(Cc2ccc(C#CCCO)cc2)C1` (stereo not drawn), the inhibition is 77.5% (active).

On to `CCCc1cc(NC)n2ncc(-c3ccccc3)c2n1`, for which the inhibition was -27.3%.

As for `O=C1NC(=O)C(Nc2ccc(I)cc2)S1` (stereo not drawn), the inhibition was 27.9%.

As to `CN(Cc1ccc2cccc(O)c2n1)Cc1noc(C2CCC2)n1`, the inhibition is 98.5% (active).

For `COc1ccc(-c2cnnc(NCCC3=CCCCC3)n2)c(OC)c1`, the inhibition entry was “inactive”.

Consider `COc1ccc(CNC(=O)Nc2ncc([N+](=O)[O-])s2)cc1`, for which the inhibition was 11.6%.

In the case of `O=C(NCC(=O)N1CCCCC1)c1sc2ccccc2c1Cl`, the inhibition is 70.3% (active).

As to `O=S(=O)(Nc1ccc(F)c(Cl)c1)c1ccc(Cl)s1`, the inhibition is 52.7% (active).

For `N#CC(=Cc1cccc2ccccc12)c1nc(C2CC2)cs1`, the inhibition is 96.1% (active).

Turning to `O=C(CN1CCN(S(=O)(=O)N2CCCCCC2)CC1)Nc1ccc2ccccc2c1`, the inhibition was 3.56%.

As for `CCCN(C)C(=O)c1ccc2c(c1)C(=O)N(c1ccc(OCC)cc1)C2=O`, the inhibition is 21.7%.

In the case of `CCN(CC)[P+](N(C)Cc1ccco1)(N(CC)CC)N(CC)CC`, the inhibition is 30.8%.

`COc1cccc(OCc2nc(-c3ccc(Br)o3)no2)c1`: the inhibition is 93.8% (active).

For `CCc1cc(=O)[nH]c(-n2nc(C)cc2NC(=O)c2cc(OC)c(OC)c(OC)c2)n1`, the inhibition is -22.3%.

Consider `OC(c1ccc(Cl)cc1)c1ncc(-c2cccc(F)c2)[nH]1` (stereo not drawn), for which the inhibition was 8.73%.

Turning to `N#CC(=Cc1ccsc1)c1nc2ccccc2s1`, the inhibition was 11.6%.

Take `CCc1c(C)sc2[nH]c(=S)n(C)c(=O)c12`: the inhibition is 24.5%.

Regarding `CCC(=O)Nc1sc2c(c1-c1nc3ccccc3s1)CCN(C(C)C)C2`, the inhibition was 100% (active).

Regarding `CC(=O)N[C@H]1CCN(CC(=O)Nc2ccc(Cl)c(C)c2)C1`, the inhibition is 33.5%.

Regarding `C=CCOc1ccc(-c2ccc(C#N)cc2)cc1`, the inhibition was -10.6%.

As for `CCN(Cc1ccccc1)C(=O)c1ccc(-c2ccccc2)nc1N1CCOCC1`, the inhibition is 20.4%.

Turning to `CCCCc1noc(CNc2cc(C(=O)NCC(F)(F)F)ccc2C)n1`, the inhibition was 46.7%.

Regarding `COc1ccc(-c2ccc(C(=O)N3CCCC(c4ccccc4)CC3)cn2)cc1` (stereo not drawn), the inhibition was 36.2%.

In the case of `COc1ccc(COc2ccc(Cl)cc2C(N)=O)cc1F`, the inhibition was 27.6%.

On to `Cc1ccc(NCc2ccc(C(=O)NCC3(CO)CCC3)cc2)cc1`, for which the inhibition is 43.9%.

Regarding `O=C(CC1C[C@@H]2CC[C@H]1C2)N1CCc2c(cnn2-c2ccccn2)C1` (stereo partly drawn), the inhibition was 49.8%.

`Clc1ccc(C2CCCN(Cc3nc(-c4ccccn4)no3)C2)cc1` (stereo not drawn): the inhibition is 73% (active).

Take `Oc1ccc(NC(=S)Nc2ccc(OC(F)F)cc2)cc1`: the inhibition was 94.3% (active).

As to `Cc1ccc(OCCCn2cnc3ccccc32)cc1`, the inhibition is 36%.

For the compound `CCc1ccc(OCc2ccccc2C(=O)Nc2ccc3nc(C)cc(N)c3c2)cc1`, the inhibition is 33.8%.

For `CNC(=O)NC(=O)CCSC(C)c1nc(-c2ccc(C)c(F)c2)no1` (stereo not drawn), the inhibition was 91.8% (active).

Take `O=C(CCc1nc2ccccc2o1)N1CC=C(c2ccccc2)CC1`: the inhibition was 29.9%.

With `Cc1nc(COc2ccccc2C(=O)Nc2ccc(Cl)cc2C)cs1`, the inhibition is -36.5%.

For the compound `N#Cc1ccc(COc2ccc(Br)cc2Br)cc1`, the inhibition is 1.7%.

Regarding `O=C(Nc1ccccc1)C1CSCN1S(=O)(=O)c1ccc(Cl)cc1C(F)(F)F` (stereo not drawn), the inhibition is -4.72%.

Regarding `c1ccc(-c2nc(Nc3ccc4c(c3)OCCO4)c3ccccc3n2)cc1`, the inhibition is -17%.

For `Cn1cc(-c2nn(-c3ccccc3)cc2C=NNC(N)=S)c2ccccc21`, the inhibition is 16.3%.

In the case of `CCc1ccc(OCCn2c(CO)nc3ccccc32)cc1`, the inhibition was 34.1%.

On to `COc1ccc(S(=O)(=O)N2CC3(C)CC2CC(C)(C)C3)cc1` (stereo not drawn), for which the inhibition was 24.4%.

As for `CS(=O)(=O)c1nc(-c2ccccc2)cc(C(F)(F)F)n1`, the inhibition was 99.7% (active).

As to `Cc1sc(NC(=O)CC2(CC(=O)O)CCCCC2)c(C#N)c1C`, the inhibition is -8.62%.

For the compound `O=S(=O)(NCC1CCC(c2ccccc2)CC1)C1CCOCC1` (stereo not drawn), the inhibition was -0.68%.

As for `CC(C)(C)c1ccc(C(O)c2ncc(-c3ccccc3)[nH]2)cc1` (stereo not drawn), the inhibition is 13.8%.

With `CN(Cc1ccc(Br)s1)C(=O)c1ccccc1O`, the inhibition is 89.5% (active).

Turning to `O=[N+]([O-])c1c(-n2cccn2)nn(-c2ccccc2)c1C(Cl)Cl`, the inhibition was 101% (active).

Take `O=C(CCl)N1CCN(c2cccc(Cl)c2)CC1`: the inhibition is 79.1% (active).

For the compound `Cc1cc(NC(=O)C2(C)CCOCC2)nc(C(C)C)n1`, the inhibition is -0.19%.

As to `CC(C)CC(NC(=O)c1ccc(Cl)cc1Cl)C(=O)Nc1ncn[nH]1` (stereo not drawn), the inhibition is 3.98%.

With `O=C(Nc1ccc(Oc2ccccc2Cl)cc1)N1CCOC2CCCCC21` (stereo not drawn), the inhibition was 26.2%.

Consider `O=S(=O)(Nc1ccc2ccccc2c1)c1ccc(F)c(F)c1F`, for which the inhibition was 84.5% (active).

`CN(c1ccccc1)S(=O)(=O)c1cccc(NC(=O)C2CC2)c1`: the inhibition is 95% (active).

Consider `Cc1csc(SCc2cc(=O)c(OC(=O)c3ccc(C)c(C)c3)co2)n1`, for which the inhibition is -15%.

Turning to `O=S(=O)(NN=C1c2ccccc2-c2ccccc21)c1ccccc1`, the inhibition was -15.8%.

Regarding `COc1ccc(C(C)Nc2ccc(C#N)cn2)cc1F` (stereo not drawn), the inhibition was 94.3% (active).

Turning to `Cc1ccccc1Cn1c(C)c(C(=O)NCc2ccccc2C(F)(F)F)sc1=O`, the inhibition was 65.1% (active).

For `OC(c1ccc(Cl)cc1)c1ccc(OC(F)F)cc1` (stereo not drawn), the inhibition was 19.4%.

Regarding `Cc1ccc2c(=O)c(-c3cccc(C(F)(F)F)c3)coc2c1`, the inhibition is 57.7% (active).

As for `FC(F)(F)c1ccccc1CCNc1nncc(-c2ccccc2)n1`, the inhibition is -20%.
